# According to PubChem BioAssay (EPA / NIEHS):
# The source made the active and inactive calls. How the source made its calls: active means hit-call score of the fitted dose curve at least 0.9, where 1 is the maximum; inactive means score below 0.9.
# Assay: ATG_CRE_CIS: Attagene CIS-FACTORIAL HepG2 Assay for human cAMP Responsive Element (CRE) binding protein 3 (AID 2282926)
# Conditions: HepG2 CRE cis-reporter, Attagene multiplexed mRNA; actives raise or lower the signal
# Procedure, shortened: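 Endogenous CRE-binding activity in HepG2 is reported through a cis-regulated transfected reporter. Following a day of exposure, mRNA levels are determined by reverse transcription PCR and fluorescent fragment analysis; fits run in both directions versus DMSO.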
Structure (SMILES),outcome,AC50
CCC(=O)C=Cc1ccc(OC)cc1,inactive,
CCCCCC(C)OC(=O)COc1ccc(Cl)c2cccnc12 (centres undefined),inactive,
Brc1cc(Br)c(Oc2c(Br)cc(Br)c(Br)c2Br)cc1Br,inactive,
O=C(F)C(F)(F)C(F)(F)C(F)(F)C(F)F,inactive,
CC1CCC(CO)CC1 (centres undefined),inactive,
O=C(c1cc(O)c(O)c(O)c1)c1ccc(O)c(O)c1O,inactive,
C=CC(=O)OCCN(CC)CC,,26.9 µM (active)
CC(C)(c1ccc(Oc2ccc(N)cc2)cc1)c1ccc(Oc2ccc(N)cc2)cc1,inactive,
Cc1cccc2c1ccc1ccccc12,inactive,
CCN(CCC#N)c1ccccc1,inactive,
O=S(=O)(O)c1ccc2cc(O)ccc2c1,inactive,
OCC1CCC(CO)CC1 (centres undefined),inactive,
Cc1ccccc1OCC(=O)O,inactive,
NCc1cccc(CN)c1,inactive,
